Only some compounds are listed: those with a hit (about 9% of all), similar ones and a draw of the others.
JMJD2A Tudor inh: blocks the human JMJD2A Tudor domain; actives 4.4% (n = 390,000); O75164; Potency, µM (highest dose often 114 µM), usual class: inhibitors; AlphaScreen JMJD2A-Tudor / H3K4me3 peptide binding; further: nearly all actives have a fitted effect of over 50% in size
PLK1 PBD block: inhibitors of human PLK1 polo-box domain binding; Potency, µM, hits mostly inhibitors; AID 720504; P53350; actives 2.8% (n = 360,000); Plk1 PBD binding of FITC phosphopeptide, fluorescence polarization; further: series mostly up to about 57 µM; nearly all actives have a fitted effect of over 65% in size
G9a inh: inhibitors of human histone lysine methyltransferase G9a; Q96KQ7; G9a H3K9 monomethylation, AlphaScreen, 2 h; Potency, µM (doses to about 102 µM), most hits filed as inhibitors; actives 8.8% (n = 350,000); AID 504332; further: nearly all actives have a fitted effect of over 75% in size
Target sequence (Q96KQ7 913-1193 limits assumed): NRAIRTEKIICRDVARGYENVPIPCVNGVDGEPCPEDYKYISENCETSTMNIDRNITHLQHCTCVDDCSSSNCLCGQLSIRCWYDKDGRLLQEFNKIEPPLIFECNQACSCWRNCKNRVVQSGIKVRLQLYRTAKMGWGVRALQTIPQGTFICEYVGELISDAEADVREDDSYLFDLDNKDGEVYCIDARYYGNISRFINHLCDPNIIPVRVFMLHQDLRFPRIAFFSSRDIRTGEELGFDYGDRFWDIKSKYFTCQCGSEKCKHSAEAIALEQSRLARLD
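Enzyme 20 nM + cpd, 15 min RT; add b-H3K9 pep 500 nM / SAM 20 uM; 2 h RT; anti-H3K9me1 Ab 0.5 ug/mL + SA donor / anti-rabbit acceptor beads 20 ug/mL each, 10 min; AlphaScreen read.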
BAZ2B block: BAZ2B (human) inhibition. Q9UIF8. AlphaScreen BAZ2B-H3K14Ac peptide displacement. Potency, µM (highest dose often 114 µM), most hits filed as inhibitors. actives 4.4% (n = 360,000). AID 504333; further: nearly all actives have a fitted effect of over 60% in size
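BAZ2B (50 nM) with biotin-H3(5-23)K14Ac peptide (50 nM) in PBS pH 7.4, 0.01% Tween-20, preformed 30 min, then compound 30 min at room temperature; top concentration 110uM. AlphaScreen streptavidin donor/nickel chelate acceptor beads (10 ug/mL final), 20 min dark, signal read.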
HP1b chromo inh: HP1-beta chromodomain-methylated histone interaction inhibition | P83916 | AlphaScreen HP1-beta / biotin-H3K9me3 peptide binding | Potency, µM (doses to about 114 µM), most hits filed as inhibitors | actives 0.56% (n = 390,000); further: nearly all actives have a fitted effect of over 70% in size
Target sequence (P83916 whole entry, looked up): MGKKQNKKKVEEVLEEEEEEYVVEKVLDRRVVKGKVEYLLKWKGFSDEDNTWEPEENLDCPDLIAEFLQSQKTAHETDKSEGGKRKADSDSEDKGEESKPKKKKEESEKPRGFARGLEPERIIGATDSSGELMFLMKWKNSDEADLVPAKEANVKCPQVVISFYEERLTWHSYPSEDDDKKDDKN
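Compound inhibition of the preformed complex between 50 nM HP1-beta and 50 nM biotinylated H3K9me3 peptide was read by AlphaScreen. Buffer was PBS pH 7.4 with 0.01% Tween-20. Incubations ran 30 min at room temperature, with 10 ug/mL donor/acceptor beads.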
ALOX12 inh: blocks human arachidonate 12S-lipoxygenase; P18054; purified 12hLO, xylenol orange hydroperoxide absorbance; Potency, µM (highest dose often 108 µM), usual class: inhibitors; actives 1.1% (n = 580,000)
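Purified human 12hLO at 150 nM in 25 mM Hepes, 0.01% Triton X-100, pH 7.0, preincubated 15 min at room temperature with compound. Reaction started with 40 uM arachidonic acid, 30 min at room temperature. Hydroperoxide measured by Fe-xylenol orange, 573/405 nm absorbance ratio.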
ME-1 growth: reduces ME-1 leukemia cell proliferation; shares compounds with BAZ2B block; ME-1 cell proliferation, ATP luminescence, 48 h; Potency, µM (titrated, usually from 56.1 µM), usual class: inhibitors; actives 20% (n = 140)
Each line names hits and unclear results; the compound was inactive in the other large screens (follow-up assays come after a bar, where shown); ! = a repeat was not active. The call rests on the fitted dose curve; in most records, active means well fitted curve in the direction sought with a large enough effect; inconclusive means small, poorly fitted or top-dose-only effect, or another doubt; inactive means no such curve, though single readings can be large; an effect the other way counts as inactive or inconclusive.

CC1=C(C(=O)O)N2C(=O)C(NC(=O)c3nn(C)cc3[N+](=O)[O-])C2SC1 (stereo unspecified)	JMJD2A Tudor inh inconclusive, PLK1 PBD block 34µM, G9a inh 3.5µM, BAZ2B block 50µM, ALOX12 inh inconclusive
COC1=CC2C3Cc4ccc(OC)c(O)c4[C@]2(CCN3C)CC1=O (stereo partly specified)	none (no result: JMJD2A Tudor inh, PLK1 PBD block, BAZ2B block, HP1b chromo inh, ALOX12 inh)
Nc1ncnc2c1ncn2[C@@H]1O[C@H](COP(=O)(O)OP(=O)(O)OP(=O)(O)O)[C@@H](O)[C@H]1O	JMJD2A Tudor inh inconclusive
CCOC(=O)c1c(-n2c(C)cc(/C=C3/C(=O)NC(=O)N(CC)C3=O)c2C)sc2c1CCCC2	PLK1 PBD block inconclusive, ALOX12 inh inconclusive (no result: G9a inh, BAZ2B block)
Cc1ccc(CSc2ncccc2C(=O)O)cc1	none
On1ccccc1=S	JMJD2A Tudor inh 3.55µM, PLK1 PBD block inconclusive, G9a inh 1.12µM, HP1b chromo inh inconclusive
CC(C)[C@H]1C(=O)N2CCC[C@H]2[C@]2(O)O[C@](NC(=O)[C@@H]3C=C4c5cccc6[nH]cc(c56)C[C@H]4N(C)C3)(C(C)C)C(=O)N12	PLK1 PBD block inconclusive, G9a inh 10µM, BAZ2B block inconclusive (no result: ALOX12 inh) | ME-1 growth inactive
CC(C)C[C@H]1C(=O)N2CCCC2[C@]2(O)O[C@](NC(=O)[C@@H]3C=C4c5cccc6[nH]cc(c56)CC4N(C)C3)(C(C)C)C(=O)N12 (stereo partly specified)	JMJD2A Tudor inh inconclusive, G9a inh 39.8µM, BAZ2B block inconclusive | ME-1 growth inconclusive
CCC(=O)N1[C@H]2CC[C@@H]1c1cnc(-c3ccc(F)cc3)nc1C2	none (no result: JMJD2A Tudor inh, PLK1 PBD block, G9a inh, BAZ2B block, HP1b chromo inh)
C=CCN1CC[C@]23c4c5ccc(O)c4OC2[C@H](O)CC[C@@]3(O)[C@H]1C5 (stereo partly specified)	none (no result: G9a inh, BAZ2B block)
Cc1cc(N(C)C)ccc1N=Nc1ccc(N)cc1	JMJD2A Tudor inh 20µM, HP1b chromo inh 44.7µM (no result: G9a inh, BAZ2B block)
CCn1c(O)c(C=NCCN2CCOCC2)c(=O)n(CC)c1=S	none (no result: G9a inh)
O=C1c2ccccc2C(=O)c2ccccc21	none (no result: JMJD2A Tudor inh, PLK1 PBD block, BAZ2B block, HP1b chromo inh)
C=CCN1C(=O)NC(=O)/C(=C/c2cnc(SC)nc2)C1=O	JMJD2A Tudor inh 79.4µM, PLK1 PBD block 10.6µM, G9a inh inconclusive, ALOX12 inh inconclusive
C=CCN1CC[C@]23c4c5ccc(O)c4O[C@@H]2/C(=N/N=C2\CC[C@@]4(O)C6Cc7ccc(O)c8c7[C@@]4(CCN6CC=C)[C@@H]2O8)CC[C@@]3(O)C1C5	G9a inh 13µM! (no result: JMJD2A Tudor inh, PLK1 PBD block, BAZ2B block, HP1b chromo inh, ALOX12 inh)
COc1ccc(Cn2c(O)c(/C=N/NC(=O)c3ccccc3)c(=O)[nH]c2=O)cc1	JMJD2A Tudor inh 79.4µM, BAZ2B block 50.1µM
O=C1C=CC(=O)c2c(O)cccc21	G9a inh inconclusive (no result: JMJD2A Tudor inh, PLK1 PBD block, BAZ2B block, HP1b chromo inh, ALOX12 inh) | ME-1 growth 22.4µM
COc1ccc(CCNCc2ccccn2)cc1OC	JMJD2A Tudor inh inconclusive, G9a inh inconclusive, BAZ2B block inconclusive
COC(=O)C1=C(c2ccccc2)C[C@@H]2CC[C@H]1N2C(=O)NCCNC(C)=O	none (no result: G9a inh, BAZ2B block)
Cc1cc(C)n(-c2ccc(NN=C(C#N)C#N)cc2)n1	JMJD2A Tudor inh inconclusive, BAZ2B block 32µM, ALOX12 inh inconclusive (no result: G9a inh)
CC(=O)N1CCC2(CC1)CC(c1cccnc1)=NO2	none (no result: JMJD2A Tudor inh, PLK1 PBD block, G9a inh, BAZ2B block, HP1b chromo inh)
O=C1/C(=C\c2ccccc2)C[C@@]2(O)[C@H]3Cc4ccc(O)c5c4[C@@]2(CCN3CC2CC2)[C@@H]1O5	none (no result: JMJD2A Tudor inh, PLK1 PBD block, G9a inh, BAZ2B block, HP1b chromo inh)
O=C(c1ccc(CNS(=O)(=O)c2ccccc2)cc1)N1CCC2(CC1)OCCO2	JMJD2A Tudor inh inconclusive, PLK1 PBD block 21.2µM, G9a inh 35.5µM, BAZ2B block inconclusive
CCOc1ccccc1-n1c(O)c(C=Nc2ccc(N(CC)CC)cc2)c(=O)[nH]c1=O	JMJD2A Tudor inh inconclusive, G9a inh 50µM, BAZ2B block inconclusive
C=CCn1c(O)c(/C=N/NC(=O)CCCC)c(=O)[nH]c1=S	JMJD2A Tudor inh 79.4µM, BAZ2B block inconclusive, ALOX12 inh inconclusive
O=C(N/N=C/c1c(O)n(Cc2ccccc2)c(=O)[nH]c1=O)c1ccccc1O	JMJD2A Tudor inh inconclusive, G9a inh inconclusive, BAZ2B block inconclusive, ALOX12 inh inconclusive
O=c1[nH]c(=O)n(Cc2ccc(F)cc2)c(O)c1C=Nc1ccc(Cl)cc1	none
O=C(O)CCCCC1SCC2NC(=O)NC21 (stereo unspecified)	JMJD2A Tudor inh 11.2µM, G9a inh 7.94µM!, BAZ2B block 0.794µM, HP1b chromo inh inconclusive | ME-1 growth inactive
